Drawing on the supplement of paper PMC6555819, this text covers PBM binding z-score for eleven sequences.

Assay in all cases: PBM binding z-score (relative to random genomic background probes); higher = stronger binding; sequences stand for … in GC…GCGATTGACAGCGTAGAATGAAGG
Assay [1] concerns FXR:RXRa (NR concentration 270 nM, RXRa partner concentration 90 nM). In a few lines:
(§1)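 On custom Agilent 4×180K arrays, double-stranded probes with 34-nt variable regions carried direct-repeat seeds, single-nucleotide variants, half-site ablations or random human genomic background. Ligand-free nuclear receptor dimers were applied for 1 h, and binding was read with antibodies against each partner (one per run). Binding z-scores come from regression-normalized fluorescence, with the random background probes as reference.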

The test system of assay [2] is LXRa:RXRa (NR concentration 270 nM, RXRa partner concentration 90 nM). In a few lines: as §1
The subject of assay [3] is LXRa homodimer (NR concentration 270 nM). Summed up:
as §1

Assay [4] has as its system LXRb:RXRa (NR concentration 270 nM, RXRa partner concentration 90 nM). Summed up:
as §1

The test system of assay [5] is LXRb homodimer (NR concentration 270 nM). In a few lines:
as §1

The test system of assay [6] is PPARa:RXRa (NR concentration 270 nM, RXRa partner concentration 90 nM). Summed up:
as §1

The subject of assay [7] is PPARg:RXRa (NR concentration 180 nM, RXRa partner concentration 90 nM). Summed up: as §1
Assay [8] has as its system PPARg:RXRa 270nM:90nM, anti-RXR (NR concentration 270 nM, RXRa partner concentration 90 nM). In a few lines:
as §1

In assay [9] the test system is PPARg:RXRa 30nM:10nM, anti-RXR (NR concentration 30 nM, RXRa partner concentration 10 nM). In a few lines: as §1
The subject of assay [10] is PPARg:RXRa 90nM:30nM, anti-RXR (NR concentration 90 nM, RXRa partner concentration 30 nM). In a few lines: as §1

Take GGAACGAGGGCAAGTTTATAGCAGAGTTTGATGG: the PBM binding z-score was 0.688 in [1]; 0.332 in assay [2]; -0.039 in assay [3]; 0.229 in assay [4]; -0.306 in assay [5]; 1.61 in [6]. Moreover, the PBM binding z-score worked out at 1.24 in assay [7], 0.978 in [8], 0.337 in assay [9] and 0.307 in [10].

For CCTCGGAGGACAACAGGAGGTGAGAGCTGCCAGA, the PBM binding z-score is -0.0702 in assay [1]; -0.357 in assay [2]; -0.536 in [3]; -0.619 in assay [4]; -0.875 in assay [5]; -0.108 in [6]. For the same sequence, the PBM binding z-score was 0.133 in [7], -0.73 in assay [8], -0.83 in [9] and -0.93 in [10].

Turning to TCTAGCAGGCCAGAGGGTCACCCAAGAGGTACGG, the PBM binding z-score is 1.31 in assay [1]; 1.35 in assay [2]; -0.606 in assay [3]; 1.36 in assay [4]; -0.868 in assay [5]; 2.83 in assay [6]. Also, the PBM binding z-score in [7] is 1.73; in [8] it was 2.84; in assay [9], 1.92; in [10], 2.71.

On to TAGCATAGGTCATTGGGCCAGTATAGTACGCATC, for which the PBM binding z-score in assay [1] amounted to 6.02; in assay [2], 5.02; in assay [3] it was 1.27; in assay [4] it was 4.02; in assay [5], 0.541; in assay [6] it was 5.41. Also, the PBM binding z-score turned out to be 5.17 in assay [7], 5.29 in assay [8], 1.75 in assay [9] and 3.7 in assay [10].

With TCGAGTCGGTTAGTCGGGGCATTCAGCCAACATA, the PBM binding z-score in assay [1] is -0.133; in assay [2], -0.389; in assay [3] it was -0.468; in assay [4], 0.0657; in assay [5], -0.884; in assay [6] it was 0.295. In addition, the PBM binding z-score in assay [7] was -0.72; in [8], 0.168; in assay [9] it was 0.645; in [10], 0.378.

CGTCTAAGGTCAATGCTAGGTCAGTGAAAGCATT: the PBM binding z-score in assay [1] stood at 7.02; in assay [2], 5.82; in assay [3], 2.56; in assay [4], 4.58; in [5], 1.34; in [6] it was 5.36. Moreover, the PBM binding z-score amounted to 4.53 in [7], 5.68 in assay [8], 1.9 in assay [9] and 4.12 in assay [10].

For the sequence CCTACTGGGCCACGAAAGGTCATAGATTCAGTGA, the PBM binding z-score is 3.74 in [1]; 5.02 in assay [2]; 4.02 in assay [3]; 4.2 in assay [4]; 0.194 in [5]; 4.78 in [6]. Further, the PBM binding z-score amounted to 4.68 in assay [7], 4.98 in assay [8], 2.28 in [9] and 4.2 in assay [10].

With GGAACGAGGGCAAGTTGATCGCAGAGTTTGATGG, the PBM binding z-score in assay [1] was 0.747; in [2], 0.257; in assay [3], -0.518; in assay [4] it was 0.128; in assay [5], -0.392; in [6] it was 1.6. Also, the PBM binding z-score in assay [7] is 0.859; in assay [8], 0.878; in [9] it was -0.211; in assay [10] it was 0.517.

As to TCTAGTTGGTCAAGGAGGTCACACACGACGGGTA, the PBM binding z-score worked out at 3.04 in assay [1]; 3.16 in assay [2]; 1.88 in assay [3]; 3.23 in assay [4]; 0.53 in assay [5]; 3.73 in assay [6]. Besides, the PBM binding z-score in assay [7] turned out to be 2.59; in assay [8], 3.56; in [9], 3.6; in assay [10], 3.39.

As to CCGAGTAGGTTATGGGGCATTGAGGCAACGGTGA, the PBM binding z-score was 0.345 in assay [1]; 0.579 in assay [2]; -0.265 in [3]; 0.437 in [4]; -0.0283 in assay [5]; 2.09 in assay [6]. Further, the PBM binding z-score in assay [7] was 3.48; in assay [8], 4.63; in assay [9] it was 2.18; in [10], 4.57.

For ACTATTAGTTGAGACGAGGGCGACCGATAGGTTG, the PBM binding z-score in [1] is 0.0775; in assay [2] it was -0.2; in assay [3], 0.0498; in [4], -0.401; in assay [5], 8.35e-05; in assay [6], -0.485. The PBM binding z-score in [7] is 0.629; in assay [8], -0.198; in [9], 0.0514; in assay [10], -0.0518.
